Consider 14 compounds from PubChem BioAssay AID1347087 (National Center for Advancing Translational Sciences (NCATS), 2019).

“And” between values parts separate entries of the source, which are not always exact repeats. Equal entries are not always repeated. Results filed as inconclusive are left out. The source made the active and inactive calls. The call rests on the fitted dose curve.

The nature of this test: qHTS for Inhibitors of the Functional Ribonucleoprotein Complex (vRNP) of Lassa (LASV) Arenavirus: LASV Confirmatory Screen - GLuc reporter signal. The following applies: LASV minigenome vRNP, Gaussia luciferase reporter; series mostly up to 53.9 µM; activity, negative = inhibition: at the top concentration. (In general: qHTS replaces the single test concentration by a dilution series.)
`Oc1cc(Cl)ccc1Oc1ccc(Cl)cc1Cl`: the Potency was 25 µM (active).
In the case of `COc1ccc(Cc2nccc3cc(OC)c(OC)cc23)cc1OC`, the Potency is 3.06 µM (active) and 3.85 µM (active).
Regarding `CC1=C(C)C(=O)C(CCCCC#CCCCC#CCO)=C(C)C1=O`, the Potency was 24.3 µM (active).
For the compound `CC(=O)OCC(=O)[C@@]12N=C(C)O[C@H]1C[C@H]1[C@@H]3CCC4=CC(=O)C=C[C@]4(C)[C@@H]3[C@@H](O)C[C@@]12C`, the “activity, negative = inhibition” value is -10.9% (inactive).
As for `O=C1c2ccccc2-n2c1nc1ccccc1c2=O`, the Potency is 2.43 µM (active).
On to `FC(F)(F)c1ccc(C=Cc2nc(COc3ccc(CCCCn4ccnn4)cc3)co2)cc1`, for which the Potency was 0.0153 µM (active).
As to `CCC[C@H](N[C@@H](C)C(=O)N1[C@@H]2CCCC[C@H]2C[C@H]1C(=O)O)C(=O)OCC`, the “activity, negative = inhibition” value was 10.2% (inactive).
In the case of `S=C(NCc1ccc2c(c1)OCO2)N1CCN(c2ncnc3c2oc2ccccc23)CC1`, the Potency is 1.77 µM (active).
Take `CCC(C)c1nccnc1OC` (centres undefined): the “activity, negative = inhibition” value is -7.88% [at 110 µM] (inactive).
As to `CCCCC[C@H](O)/C=C/C=C/C/C=C\CCCC(=O)O`, the activity, negative = inhibition was 4.46% [at 0.666 µM] (inactive).
Consider `CCC1OC2(C)C(O)C(/C=C/C=C/C=C/c3oc(=O)cc(OC)c3C)OC1(C)C2OC(C)=O` (centres undefined), for which the Potency was 0.137 µM (active).
With `CCn1c(-c2nonc2N)nc2cnc(Oc3cccc(NC(=O)c4ccc(OCCN5CCOCC5)cc4)c3)cc21`, the Potency was 2.73 µM (active).
Regarding `CCCCC/C(C=O)=C\c1ccccc1`, the “activity, negative = inhibition” value was -6.3% (inactive).
As for `CC1OC(=O)[C@@H](C(C)C)NC(=O)C(C(C)C)OC(=O)[C@H](C(C)C)NC(=O)C(C)OC(=O)[C@@H](C(C)C)NC(=O)C(C(C)C)OC(=O)[C@H](C(C)C)NC(=O)C(C)OC(=O)[C@@H](C(C)C)NC(=O)C(C(C)C)OC(=O)[C@H](C(C)C)NC1=O` (some centres undefined), the Potency was 0.153 µM (active).
